Most compounds without a hit are left out; they make up all but 9.6% or so of the library.
PostGolgi yeast: growth inhibition of a yeast mutant, post-Golgi transport screen. post-Golgi transport phenotypic cell assay. inhibition, % at 10 µM. 0.9% of 98,000 active. AID 739;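 also: yeast cells grown in 1536-well plates; yeast grown about 18 h at 30C before absorbance read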
Cav3 T inh: blocks human Cav3.2 T-type calcium channel. O95180. Cav3.2-expressing cells, Fluo-4 calcium fluorescence FDSS; stronger effect = lower value. B-score at 10 µM. 4% of 100,000 active. AID 449739;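 active = single-dose well whose peak fluorescence ratio is a statistical outlier from its plate by either plate-standardised score or position-corrected B-score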
hDAT+cocaine: changed human dopamine transporter uptake under cocaine IC80 | Q01959 | LLC-PK1 hDAT cells, [14C]-dopamine uptake with cocaine IC80; actives deviate in either direction | B-score at 10 µM | 1.3% of 110,000 active;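 active = Z score or B-score, a plate-position-corrected score, falls beyond the plate's 99.7% confidence bounds, in either direction; inactive = both scores lie inside the 99.7% bounds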;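 also: scored against the spread of the other compound wells on the same plate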
PostGolgi ctrl: inhibits growth of the yeast control strain; efflux-deficient yeast background strain, growth absorbance A615, 16 h; inhibition, % at 10 µM; 5% of 98,000 active; AID 738
PLAP act: activators of human placental alkaline phosphatase | purified PLAP enzyme, luminescent substrate read-out; stronger effect = higher value | activation fold at 20 µM | 1.2% of 96,000 active; in the data active = activation fold above about 2
Target sequence (P05187 whole entry, looked up): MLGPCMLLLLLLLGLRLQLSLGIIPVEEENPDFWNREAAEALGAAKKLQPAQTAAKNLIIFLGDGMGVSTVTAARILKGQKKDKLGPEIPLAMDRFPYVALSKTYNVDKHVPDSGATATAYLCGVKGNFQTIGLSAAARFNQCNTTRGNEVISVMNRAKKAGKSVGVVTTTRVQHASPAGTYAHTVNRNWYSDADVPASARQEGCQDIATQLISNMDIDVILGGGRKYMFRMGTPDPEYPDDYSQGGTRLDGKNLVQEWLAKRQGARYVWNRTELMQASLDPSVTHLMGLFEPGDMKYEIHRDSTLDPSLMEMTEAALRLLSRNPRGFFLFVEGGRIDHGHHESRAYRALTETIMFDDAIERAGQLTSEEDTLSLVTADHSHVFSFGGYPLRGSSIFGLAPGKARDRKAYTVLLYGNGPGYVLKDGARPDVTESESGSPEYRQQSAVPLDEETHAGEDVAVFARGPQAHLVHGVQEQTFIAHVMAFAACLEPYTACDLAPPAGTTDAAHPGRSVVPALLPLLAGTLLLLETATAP
* marks the source's active call; other numbers are inactive results; . = no result shown. Rule as the data show it, unless noted: active = inhibition above about 30%; inactive = the rest.

SMILES	PostGolgi yeast	Cav3 T inh	hDAT+cocaine	PostGolgi ctrl	PLAP act
CCN(CC)CCNC(=O)CS(=O)Cc1nc(-c2ccc(C)cc2)oc1C (stereo not given)	-2.4	-0.0952	-1.03	-0.7	1.4
CCOCC(O)CS(=O)(=O)c1ccccn1 (stereo not given)	6.7	0.267	-0.936	35.2*	1.1
CCN(CC)S(=O)(=O)c1ccc2c(c1)nc(CCC(=O)Nc1cccc(C(F)(F)F)c1)n2CC	0.2	0.224	0.0184	18.9	1.1
CCN(CC)S(=O)(=O)c1cccc(-c2nnc(SC(C)C(=O)NCCC3=CCCCC3)o2)c1 (stereo not given)	-3.7	-2.89*	0.278	10.7	.
CC(C)C(NC(=O)CSc1ccc(Cl)cc1)C(C)C	-5.7	-0.649	1.4	-0.2	1
COc1ccc(-c2noc(CSc3nnc(Cc4ccccc4)n3-c3ccc(Cl)cc3)n2)cc1	-1.9	-4.39	1.62	27.6	1.5
CCOC(=O)c1[nH]c(COC(=O)CCOc2ccccc2OC)c(C(=O)OCC)c1C	-1.4	-0.17	0.649	6.4	1.2
Cc1cccc(-c2noc(CN(C(=O)c3c(-c4ccccc4Cl)noc3C)C(C)C)n2)c1	-19.5	-5.04*	0.474	13.5	1.4
COc1ccccc1NC(NC(=O)c1ccco1)C(=O)c1ccccc1 (stereo not given)	-6.2	0.13	34.9*	0.6	1
COc1cc(C2NC(=O)NC(C)=C2C(=O)OC(C)C)ccc1OC(=O)c1ccco1 (stereo not given)	.	-0.373	0.0836	.	.
N#Cc1c2c(c(-c3ccco3)[nH]c1=O)CCCC2	8.7	0.297	-0.731	8.1	0.8
COc1ccc(S(=O)(=O)N2CCOCC2)c(Cl)c1Cl	-1.4	-0.159	-1.13	30.2*	1.2
Cn1c(C(=O)N2CCc3ccccc3C2)cc2oc3ccccc3c21	-1.8	-0.303	0.885	56.1*	.
O=C(CCc1ccccc1)Nc1nc2n(n1)C(c1ccccc1)CC(=O)N2 (stereo not given)	-5.2	-0.798	-0.554	-5.8	1.5
Cc1ccc(S(=O)(=O)C2(C(=O)Nc3cccc(F)c3)CC2)cc1	-2.8	0.288	0.279	3.0	0.8
N#Cc1cc2c(nc1SCC(O)CS(=O)(=O)Cc1ccc(Cl)cc1)CCCC2 (stereo not given)	-3.3	-1.49	-0.72	36.0*	1.4
CCN1CCN(C(CNC(=O)c2ccc3c(c2)OCO3)c2cccnc2)CC1 (stereo not given)	0.8	-0.468	0.813	28.6	1
CCOc1cc(N(CC)CC)ccc1/C=C(/C#N)c1nc2ccccc2[nH]1	12.2	.	.	49.9*	0.6
c1ccc(N2CCN(c3ccccc3)C2c2ccncc2)cc1	7.0	-2.17	-0.748	30.8*	1.1
Cc1n[nH]c(C)c1S(=O)(=O)N(CC(=O)Nc1ccc2c(c1)OCCO2)c1ccc(C(C)C)cc1	-0.5	-0.755	-0.64	3.6	2*
Cc1cc2c(c(SCC(=O)NCCc3ccccc3)n1)C(=O)OC2	-0.7	0.768	-0.619	4.2	1
O=C(Nc1ccccc1-c1ccccc1)c1ccc(Br)o1	-2.0	-3.92*	0.769	34.8*	0.8
O=C(NCc1cccnc1)/C(=C/c1ccc(-c2cccc(Cl)c2)o1)S(=O)(=O)c1ccccc1	11.2	0.892	-0.374	36.7*	0.9
COc1ccc(NC(=O)[C@@H]2CC=C[C@@H]3CCN(C4CCCCC4)C(=O)[C@@H]32)cc1	.	0.142	1.55	.	.
Cc1nnc2sc(-c3ccncc3)nn12	-8.8	-0.0836	-0.351	5.1	1.1
SMILES	PostGolgi yeast	Cav3 T inh	hDAT+cocaine	PostGolgi ctrl	PLAP act
COc1ccc(NC(=O)CCCn2c(=O)[nH]c3ccccc3c2=O)cc1	-10.3	0.883	0.623	-0.7	0.9
CCOC(=O)Cn1nnnc1CN(CCc1ccccc1)Cc1cc2cc(CC)ccc2[nH]c1=O	0.2	-4.4*	1.68	20.6	1.6
CCOC(=O)c1c(CN2CCN(c3ccccc3)CC2)oc2ccc(O)cc12	-1.8	0.0128	-0.263	32.5*	1.3
O=C(C1=C[C@@H](c2ccc(C(F)(F)F)cc2)C[C@@H](OCCCCO)O1)N1CCN(Cc2ccc3c(c2)OCO3)CC1	.	-2.85	0.452	.	.
CC(C)c1ccc(OCc2ccc(C(=O)N3CCN(c4ccccn4)CC3)cc2)cc1	-4.4	-3.72	0.0561	17.5	1
Cc1ccc(C(C)NC(=O)/C(C#N)=C\c2c(C)[nH]c3ccccc23)cc1 (stereo not given)	-1.5	0.493	-0.48	58.9*	0.8
CC(=O)COC(=O)c1cccc(N2C(=O)C3C4C=CC(C4)C3C2=O)c1 (stereo not given)	2.7	0.671	-0.187	31.4*	0.9
CCCc1cc(NCC2CCCO2)n2c(nc3ccccc32)c1C#N (stereo not given)	-0.8	2.3	-0.761	10.5	1.4
C=CCC(C#Cc1ccc(C)cc1)N(CC)CC (stereo not given)	1.1	0.306	-0.145	7.0	1.7
Cc1ccc(C)c(S(=O)(=O)NCc2ccc(C(=O)N3CCC(Cc4ccccc4)CC3)cc2)c1	5.7	-3.95*	3.48*	16.8	1.3
CCc1cc2c(NCCO)ncnc2s1	-1.9	-0.0792	-0.278	9.2	1
CNc1oc(-c2ccc(C)cc2)nc1P(=O)(c1ccccc1)c1ccccc1	6.0	-4.32*	.	25.6	1
N#Cc1nc(COc2ccc(Br)cc2)oc1N1CCN(Cc2ccccc2)CC1	0.3	-7.83*	0.826	19.5	1.2
CCCc1cc(=O)oc2cc(OCC(=O)Nc3ccc4c(c3)OCCO4)ccc12	1.1	0.0843	-0.00416	0.5	0.9
CCOC(=O)COc1ccc(S(=O)(=O)c2ccc(OCC(=O)OCC)cc2)cc1	2.4	-6.05*	-0.643	-2.4	0.8
COc1ccc(C(=O)NCc2ccccc2)cc1S(=O)(=O)N1CCCc2ccccc21	-2.9	-5.3*	0.0119	27.9	1.2
O=C(Nc1ccccc1)/C(=C/c1ccccc1)c1ccccc1	-6.4	-2.37	-0.388	40.3*	.
O=C(NCCCn1ccnc1)c1ccc(Br)o1	-9.2	0.913	0.022	0.9	1.2
O=C(C1CCCCC1)N1CCCC(c2nc3c(nnn3Cc3ccccc3)c(=O)[nH]2)C1 (stereo not given)	8.7	0.201	2.37*	1.2	1.6
COC(=O)c1c(NC(=O)c2nc3ccccc3s2)sc2c1CCN(C(C)=O)C2	6.0	0.053	-0.287	26.4	2.1*
COc1cc(OC)c2c3c(c(C4CCCCC4)nc2c1)CCC3	.	0.436	-0.789	.	.
CC(C)CN(CC(C)C)S(=O)(=O)N1CCC(C(=O)NCc2cccs2)CC1	-2.5	-3.73*	-0.385	7.2	1.1
CCNc1nc(N)c(C(=O)c2ccc(Cl)s2)s1	5.0	0.0464	1.29	46.2*	1
O=C(CSc1nc(-c2cccs2)cc(C(F)(F)F)n1)NCc1ccccc1	-2.7	-2.17	-0.0392	30.2*	0.8
O=C(CN(C1CCCCC1)S(=O)(=O)c1ccc(Cl)cc1)NCCCO	-3.9	0.0339	0.446	0.9	1.6
COc1ccc([C@H]2C=C3CN(C(=O)OC(C)(C)C)S(=O)(=O)[C@H]3C[C@H]2OC(=O)c2cccs2)cc1	.	-1.02	0.406	.	.
O=C(Cc1ccccc1)NC(Nc1cccc2ccccc12)C(Cl)(Cl)Cl (stereo not given)	-0.8	-0.0229	-1.14	3.7	1
c1ccc(-n2ncc3c(N4CCN(CCOc5cccc6ccccc56)CC4)ncnc32)cc1	1.2	-1.39	0.745	32.2*	1.5

Screening data: PubChem BioAssay, several laboratories
